# Results published in PubChem BioAssay (Tox21).
# Inconclusive results are not listed. Entries that show only a call come without a potency. Active and inactive are the calls of the source. Calls follow the shape of the full dose curve.
# Target: D(2) dopamine receptor (Homo sapiens) (UniProt P14416)
# Assay: Dopamine D2 receptor (DRD2) small molecule agonists, cell-based qHTS assay (AID 1963594); also: nearly all actives have a fitted effect of over 35% in size
# Settings: HEK293-DRD2 cAMP HTRF, agonist mode, 30 min; series mostly up to 92.4 µM
# Source text: National Center for Advancing Translational Sciences [NCATS]
# Division of Preclinical Innovation [DPI]
# U.S. Environmental Protection Agency [EPA]
# National Institutes of Environmental Health Sciences [NIEHS]
# National Toxicology Program [NTP]
# U.S. Food and Drug Administration [FDA]
# DRD2 is the D2 subtype of the dopamine receptor, which is coupled to Gi subtype of G protein-coupled receptor. This G protein-coupled receptor inhibits adenylyl cyclase activity. The DRD2-HEK293 cell line stably expressing D2 dopamine receptor can be used for screening agonists and antagonists of interactions between D2 and its ligands. The Hek293-DRD2 cAMP assay is based on HTRF technology. It measures changes of cAMP accumulation in response to Gi coupled GPCR activation or inhibition.
# Tox21 Assay Protocol Summary:
# DRD2-Hek293 cells were dispensed at 600 cells/3uL/well in 1536-well white plates using a Multidrop Dispenser. After the assay plates were incubated at a 37 C/5% CO2 incubator for 24 h, 1 uL of Ro20-1724 at final concentration of 0.1 mM was transferred to the assay plate by a Flying Reagent Dispenser. Following Ro20-1724 addition, 23 nL of compound dissolved in DMSO, positive controls or DMSO only was added to the assay plates via Wako pintool station. The assay plates were incubated at room temperature for 10 min. Next, 1 uL of NKH477 at 200nM was added into the plates. After the assay plates were incubated at room temperature for an additional 30 min, 2.5 ul/well of cAMP-d2 and 2.5 ul/well of anti-cAMP-cryptate were added respectively into the assay plates using a Flying Reagent Dispenser. The plates were incubated at room temperature for 1 h. The fluorescence intensity in the plates was measured at 340 nm excitation and 665 & 620 nm emission by an Envision plate reader.
# D(2) dopamine receptor (Homo sapiens), sequence (P14416 whole entry, looked up): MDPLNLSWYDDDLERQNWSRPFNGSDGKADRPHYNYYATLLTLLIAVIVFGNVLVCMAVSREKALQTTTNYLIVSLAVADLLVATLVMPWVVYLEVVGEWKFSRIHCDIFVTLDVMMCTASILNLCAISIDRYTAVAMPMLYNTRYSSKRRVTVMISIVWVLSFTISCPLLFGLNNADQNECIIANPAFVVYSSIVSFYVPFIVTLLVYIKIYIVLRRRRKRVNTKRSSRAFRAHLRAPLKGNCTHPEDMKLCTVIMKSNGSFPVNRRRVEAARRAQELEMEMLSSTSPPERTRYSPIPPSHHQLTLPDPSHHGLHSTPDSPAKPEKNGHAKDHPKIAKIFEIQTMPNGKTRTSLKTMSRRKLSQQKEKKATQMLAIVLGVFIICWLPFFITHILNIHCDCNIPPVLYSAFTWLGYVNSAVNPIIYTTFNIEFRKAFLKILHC
row,Structure (SMILES),Potency
1,C=CC1(C)OC(=O)N(c2cc(Cl)cc(Cl)c2)C1=O (stereo not given),inactive
2,CCCCC1C(=O)NC(=O)N(C2CCCCC2)C1=O (stereo not given),inactive
3,Oc1ccc(-c2ccccc2)cc1,inactive
4,CCCCCCCCCCCCCC[P+](CCCCCC)(CCCCCC)CCCCCC,inactive
5,c1ccc(-c2cccc(-c3ccccc3)c2)cc1,inactive
6,Cc1cc(Cl)ccc1OCC(=O)O,inactive
7,C[C@H]1CCCC(=O)CCC/C=C/c2cc(O)cc(O)c2C(=O)O1,inactive
8,Cc1cc(Cl)ccc1N=CN(C)C,inactive
9,O=S(=O)(O)OOS(=O)(=O)O,inactive
10,CCN(CC)C(=O)/C(Cl)=C(\C)OP(=O)(OC)OC,inactive
11,Oc1c(Br)cc(Br)cc1Br,inactive
12,CN=C=S,inactive
13,N#Cc1ccccc1N,inactive
14,CCC(Cl)[N+](=O)[O-] (stereo not given),inactive
15,COc1ccc(C(O)(c2cncnc2)C2CC2)cc1 (stereo not given),inactive
16,CC(O)CN(CC(C)O)CC(C)O (stereo not given),inactive
17,CCCCCCn1cc[n+](C)c1,inactive
18,O=C(O)CC(O)(CC(=O)O)C(=O)O,inactive
19,CC(C)(C)OOC(=O)c1ccccc1,inactive
20,Clc1ccc(C2(Cn3cncn3)OCCO2)c(Cl)c1,inactive

row,Structure (SMILES),Potency
1,O=[N+]([O-])O[C@H]1CO[C@H]2[C@@H]1OC[C@H]2O[N+](=O)[O-],inactive
2,CCCCON=O,inactive
3,CCC(C)(C)c1ccc(O)cc1,inactive
4,Cc1cc(Cl)ccc1N,inactive
5,C[N+](C)(C)CC(=O)O,inactive
6,C=CCc1ccc2c(c1)OCO2,inactive
7,CC(Cl)Cl,inactive
8,O=C(O)COc1ccc(Cl)cc1Cl,inactive
9,Clc1ccc(C(Cl)(Cl)Cl)c(Cl)c1,inactive
10,CCCCN(CC)c1c([N+](=O)[O-])cc(C(F)(F)F)cc1[N+](=O)[O-],inactive
11,Oc1ccc(Cl)cc1Cl,inactive
12,CN(C)C(=O)Nc1ccc(Cl)cc1,inactive
13,OCCOCCO,inactive
14,CCOS(=O)(=O)OCC,inactive
15,O=P(O)(O)CN(CP(=O)(O)O)CP(=O)(O)O,inactive
16,C#CCOS(=O)OC1CCCCC1Oc1ccc(C(C)(C)C)cc1 (stereo not given),inactive
17,[O-][Cl+2]([O-])O,inactive
18,CC(Br)C(=O)O (stereo not given),inactive
19,Cc1cnc[nH]1,inactive
20,C[N+](C)(C)C,inactive
